Results published in PubChem BioAssay.
Calls of active or inactive are those of the source.

Key:
[1] = small molecules captured by biotinylated probe aFSTL3 – biochemical, small-molecule microarray, fluorescence 635/667, stem cell growth factor project, primary screen (AID 1064); conditions: higher = more signal;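 also: measures binding of the biotinylated anti-FSTL3 antibody to printed compounds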
[2] = binders from COS7 lysate, DM2A8 probe, primary screen, torsin A project, cell lysate, small-molecule microarray, fluorescence 635/667 (AID 1065); conditions: higher = more signal, COS7 lysate expressing mutant human TOR1A
[3] = small molecules captured by biotinylated probe aFGF2 – biochemical, small-molecule microarray, fluorescence 635/667, stem cell growth factor project, primary screen (AID 1067); conditions: higher = more signal;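 also: measures binding of biotinylated aFGF2 protein to printed compounds on slides; z-score merges feature fluorescence and signal-to-noise across triplicate slides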
[4] = small molecules captured by biotinylated probe aFGF10 – biochemical, small-molecule microarray, fluorescence 635/667, stem cell growth factor project, primary screen (AID 1071); conditions: higher = more signal;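 also: score merges 667 nm spot intensity and signal to noise from triplicate slides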
[5] = molecular target: Neurogenic locus notch homolog protein 2 (Homo sapiens) (UniProt Q04721); assay: small molecules binding Notch2 protein – biochemical, small-molecule microarray, 635 nm fluorescence, stem cell growth factors, primary screen (AID 1073); conditions: higher = more signal
Chain of Neurogenic locus notch homolog protein 2 (Homo sapiens) (Q04721 whole entry, looked up, canonical isoform): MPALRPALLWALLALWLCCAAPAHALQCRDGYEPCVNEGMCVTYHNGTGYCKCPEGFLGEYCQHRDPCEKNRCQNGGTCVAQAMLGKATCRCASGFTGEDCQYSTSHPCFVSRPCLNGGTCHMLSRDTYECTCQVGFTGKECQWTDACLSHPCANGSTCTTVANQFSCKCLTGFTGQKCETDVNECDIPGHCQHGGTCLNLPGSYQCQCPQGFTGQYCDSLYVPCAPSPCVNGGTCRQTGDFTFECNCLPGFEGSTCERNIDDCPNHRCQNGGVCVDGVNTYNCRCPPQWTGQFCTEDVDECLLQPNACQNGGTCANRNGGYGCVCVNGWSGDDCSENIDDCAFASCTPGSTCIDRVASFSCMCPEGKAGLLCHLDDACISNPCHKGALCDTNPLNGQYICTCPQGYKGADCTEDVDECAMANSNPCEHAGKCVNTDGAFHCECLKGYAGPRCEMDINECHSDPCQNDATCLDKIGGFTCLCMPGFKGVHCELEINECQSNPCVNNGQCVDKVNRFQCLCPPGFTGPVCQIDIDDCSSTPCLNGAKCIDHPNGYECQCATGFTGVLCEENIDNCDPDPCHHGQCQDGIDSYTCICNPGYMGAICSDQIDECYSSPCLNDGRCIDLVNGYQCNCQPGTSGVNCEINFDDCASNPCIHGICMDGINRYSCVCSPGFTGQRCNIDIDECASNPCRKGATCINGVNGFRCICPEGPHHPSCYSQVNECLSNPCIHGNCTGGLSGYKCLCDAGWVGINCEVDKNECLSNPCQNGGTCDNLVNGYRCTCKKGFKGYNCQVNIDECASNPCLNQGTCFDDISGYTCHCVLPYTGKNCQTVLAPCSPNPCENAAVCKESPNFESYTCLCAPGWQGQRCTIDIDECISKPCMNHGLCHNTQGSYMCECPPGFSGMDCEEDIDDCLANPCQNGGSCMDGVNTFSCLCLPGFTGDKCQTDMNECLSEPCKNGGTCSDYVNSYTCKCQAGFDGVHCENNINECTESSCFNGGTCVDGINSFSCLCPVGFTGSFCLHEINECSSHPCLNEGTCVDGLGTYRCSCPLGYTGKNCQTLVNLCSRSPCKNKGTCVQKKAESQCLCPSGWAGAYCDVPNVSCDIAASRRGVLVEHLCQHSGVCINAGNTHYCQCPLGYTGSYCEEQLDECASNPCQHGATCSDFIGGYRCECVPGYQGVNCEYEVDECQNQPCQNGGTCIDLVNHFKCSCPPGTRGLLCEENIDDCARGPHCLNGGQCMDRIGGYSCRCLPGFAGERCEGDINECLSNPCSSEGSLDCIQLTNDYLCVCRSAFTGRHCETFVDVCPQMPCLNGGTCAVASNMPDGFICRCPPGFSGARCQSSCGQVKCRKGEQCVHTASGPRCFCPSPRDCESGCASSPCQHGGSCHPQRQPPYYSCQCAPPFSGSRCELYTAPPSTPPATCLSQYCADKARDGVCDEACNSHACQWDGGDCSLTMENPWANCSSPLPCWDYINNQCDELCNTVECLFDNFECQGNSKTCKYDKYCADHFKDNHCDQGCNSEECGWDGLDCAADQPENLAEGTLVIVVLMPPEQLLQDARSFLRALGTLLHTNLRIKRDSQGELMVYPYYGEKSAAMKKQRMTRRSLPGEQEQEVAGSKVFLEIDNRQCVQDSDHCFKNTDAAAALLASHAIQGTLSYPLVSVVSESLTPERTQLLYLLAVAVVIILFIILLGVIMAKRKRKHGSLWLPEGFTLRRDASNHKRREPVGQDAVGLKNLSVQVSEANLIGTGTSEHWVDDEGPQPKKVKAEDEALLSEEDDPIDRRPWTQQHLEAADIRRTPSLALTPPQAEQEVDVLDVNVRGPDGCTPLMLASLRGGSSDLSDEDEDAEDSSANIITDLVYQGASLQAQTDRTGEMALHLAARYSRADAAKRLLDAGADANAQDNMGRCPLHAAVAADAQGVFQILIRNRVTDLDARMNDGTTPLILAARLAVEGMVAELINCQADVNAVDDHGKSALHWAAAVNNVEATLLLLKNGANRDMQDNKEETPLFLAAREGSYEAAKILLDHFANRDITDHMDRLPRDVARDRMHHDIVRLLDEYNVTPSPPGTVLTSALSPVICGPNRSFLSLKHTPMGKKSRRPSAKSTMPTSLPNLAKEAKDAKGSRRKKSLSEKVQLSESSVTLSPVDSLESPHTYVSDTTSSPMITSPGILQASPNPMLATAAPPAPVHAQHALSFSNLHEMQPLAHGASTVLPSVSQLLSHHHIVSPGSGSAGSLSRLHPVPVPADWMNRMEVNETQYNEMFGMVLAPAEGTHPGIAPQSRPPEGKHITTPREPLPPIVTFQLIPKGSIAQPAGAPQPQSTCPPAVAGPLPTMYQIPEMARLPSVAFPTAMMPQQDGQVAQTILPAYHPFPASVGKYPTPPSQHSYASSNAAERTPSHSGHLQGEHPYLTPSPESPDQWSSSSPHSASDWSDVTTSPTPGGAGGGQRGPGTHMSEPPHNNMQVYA

[6] = molecular target: Pro-neuregulin-1, membrane-bound isoform (Homo sapiens) (UniProt Q02297); assay: small molecules binding neuregulin-1 protein – biochemical, small-molecule microarray, fluorescence 635/667, psychiatric disease protein project, primary screen (AID 1075); conditions: NRG1 binding, 635 nm fluorescence, higher = more signal;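 also: score combines 667 nm spot fluorescence with signal to noise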
Chain of Pro-neuregulin-1, membrane-bound isoform (Homo sapiens) (Q02297 whole entry, looked up, the tested form may be a part, canonical isoform): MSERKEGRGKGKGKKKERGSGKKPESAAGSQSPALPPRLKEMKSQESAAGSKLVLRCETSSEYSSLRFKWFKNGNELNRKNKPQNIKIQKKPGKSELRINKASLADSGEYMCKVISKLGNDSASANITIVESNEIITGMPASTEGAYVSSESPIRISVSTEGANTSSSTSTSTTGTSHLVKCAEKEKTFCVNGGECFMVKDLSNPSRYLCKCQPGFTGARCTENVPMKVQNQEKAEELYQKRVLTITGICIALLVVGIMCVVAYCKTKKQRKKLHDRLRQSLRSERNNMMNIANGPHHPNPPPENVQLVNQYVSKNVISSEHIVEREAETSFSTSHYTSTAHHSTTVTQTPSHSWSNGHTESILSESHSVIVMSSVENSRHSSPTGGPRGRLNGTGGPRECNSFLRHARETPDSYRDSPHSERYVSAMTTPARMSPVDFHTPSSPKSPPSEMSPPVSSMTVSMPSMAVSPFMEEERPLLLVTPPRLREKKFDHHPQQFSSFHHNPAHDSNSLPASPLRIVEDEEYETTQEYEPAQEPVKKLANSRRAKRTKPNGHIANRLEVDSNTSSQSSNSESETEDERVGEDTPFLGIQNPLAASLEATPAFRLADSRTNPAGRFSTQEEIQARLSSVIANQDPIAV

[7] = tested on: Neuregulin-1 EGF-like domain; assay: small molecules binding NRG1 EGF domain – biochemical, small-molecule microarray, 635 nm fluorescence, primary screen (AID 1081); conditions: higher = more signal;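 also: binding of the protein to compounds printed on small-molecule microarray slides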
[8] = FRG1 expression reporter modulators in myotubes – cell-based, C2C12 myotubes, firefly/Renilla luciferase, luminescence, FRG1 inhibition for FSHD, primary screen (AID 1084); conditions: FRG1 promoter luciferase, higher = more signal, called active from +8 up or from −8 down
[9] = small molecules captured by biotinylated probe aFST – biochemical, small-molecule microarray, fluorescence 635/667, stem cell growth factor project, primary screen (AID 1086); conditions: higher = more signal;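 also: score merges 667 nm fluorescence with signal-to-noise of each printed compound spot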
[10] = binders of probe aHhip on microarray, primary screen, stem cell growth factor project, biochemical, small-molecule microarray, fluorescence 635/667 (AID 1087); conditions: higher = more signal;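 also: score merges spot fluorescence at 667nm with spot signal to noise ratio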

Row | Compound | composite z-score [1] | composite z-score [2] | composite z-score [3] | composite z-score [4] | composite z-score [5] | composite z-score [6] | composite z-score [7] | z-score [8] | composite z-score [9] | composite z-score [10]
1 | COCCCNC(=O)[C@]1(Cc2ccccc2N=[N+]=[N-])N=C(c2ccc(OCCCO)cc2)O[C@@H]1c1ccccc1 | 0.522 | 1 | 0.286 | 0.232 | 1.4 | 1.73 | 1.27 | -2.74 (inactive) | 1.14 | 0.547
2 | C=C(C(=O)CC[C@@H](OC(=O)c1ccccc1-c1ccccc1C(=O)O)c1cccc(OCCO)c1)C(C)C | -0.308 | 2.23 | -0.0577 | 1.22 | 0.234 | 0.535 | -0.141 | 0.345 (inactive) | -0.156 | 0.154
3 | C=CCN1C(=O)[C@]2(O[C@H](CCO)[C@@H]([Si](C)(C)c3ccc(OC)cc3)[C@@H]2C)c2cc(N3C(=O)c4ccccc4Oc4ccccc43)ccc21 | -0.086 | -0.203 | -0.0392 | 0.56 | 0.0699 | 0.967 | 1.03 | -1.5 (inactive) | 0.0141 | -0.236
4 | O=C1C2C=CC(C(O)C(c3ccccc3)c3ccccc3)N(Nc3ccccc3F)C2C(=O)N1c1ccccc1 (stereo not given) | -0.117 | 0.975 | 0.11 | 1.03 | 1.63 | 1.76 | 1.32 | -0.243 (inactive) | 1.5 | -0.121
5 | C=C(C)C1CN([C@H](CO)c2ccccc2)C(=O)/C1=C\c1ccccc1 (stereo not given in full) | -0.511 | 0.188 | -0.111 | 0.305 | -0.0443 | 0.049 | 0.465 | -1.39 (inactive) | 0.173 | -0.174
6 | C=CC[C@]1(C(=O)NCCN2CCOCC2)N=C(c2ccc(OCCCO)cc2)O[C@H]1c1ccccc1 | -0.038 | 0.422 | -0.0691 | 0.571 | 0.862 | 0.0304 | 1.25 | 1.37 (inactive) | 1.18 | -0.479
7 | C=CCOC(=O)[C@H]1[C@@H]2C(=O)O[C@@H](c3ccccc3)[C@@H](c3ccccc3)N2[C@@H](c2ccc(OCCOC(=O)[C@H]3C[C@H]4C(=O)NCC(=O)N4[C@H]3c3ccc(O)cc3)cc2)[C@]12C(=O)Nc1ccccc12 | 0.924 | 0.933 | -0.0355 | 0.738 | 1.2 | 1.57 | 1.33 | 0.575 (inactive) | 0.389 | 0.49
8 | COc1ccc([Si](C)(C)[C@@H]2[C@@H](CC(=O)N(CCO)Cc3ccccc3)O[C@]3(C(=O)N(Cc4cccc(I)c4)c4ccccc43)[C@H]2C)cc1 | 2.68 | 1.17 | -0.0422 | 0.396 | 0.779 | 0.496 | 1.13 | -0.939 (inactive) | 0.42 | 0.572
9 | CC(C)C[C@H]1NC(=O)CNC(=O)[C@@]23C(=O)N[C@@H](Cc4ccccc4)C2[C@H](C)[C@@]2(C)O[C@H]2C3/C=C/C/C=C\CNC1=O (stereo not given in full) | -0.564 | 0.11 | -0.159 | 0.582 | -0.222 | 0.205 | 0.598 | 1.81 (inactive) | 0.136 | -0.0121
10 | CCCCN1CC=CC23O[C@@H]4/C=C\CCC(C)OC(=O)C4[C@H]2C(=O)N(CCO)[C@@H]3C1=O (stereo not given in full) | 0.19 | 1.97 | -0.117 | -0.206 | -0.722 | 0.19 | 1.12 | -0.093 (inactive) | -0.14 | -0.3
11 | C=C(CCCC)/C(=C/C[C@@H](OC(C)=O)c1ccc(OCCO)cc1)c1cc(C(=O)OC)ccc1OC | 0.0062 | 0.982 | -0.076 | -0.314 | -0.332 | 1.37 | 1.21 | 2.07 (inactive) | 0.0501 | -0.119
12 | C=CCN1C(=O)[C@@]2(O[C@@H](CCO)[C@H]([Si](C)(C)c3ccc(OC)cc3)[C@H]2C)c2cc(N3CCCCC3=O)ccc21 | -0.217 | 0.504 | -0.0415 | 0.268 | 0.704 | 1.12 | 1.14 | -1.11 (inactive) | 0.2 | 0.0373
13 | C=CCNC(=O)[C@H]1[C@@H]2C(=O)O[C@@H](c3ccccc3)[C@@H](c3ccccc3)N2[C@@H](c2ccc(OCCO)cc2)[C@]12C(=O)N(C(=O)OCCOC)c1ccc(C#CCNC(N)=O)cc12 | 0.141 | 0.275 | -0.399 | 0.474 | 1.41 | 0.491 | 0.778 | -0.988 (inactive) | 0.942 | -0.246
14 | CC(C)(C)OC(=O)CC[C@]1(C(N)=O)N=C(c2ccc(OCCCO)cc2)O[C@H]1c1ccccc1N=[N+]=[N-] | 0.365 | -0.434 | -0.0088 | 0.396 | 0.9 | 1.73 | 1.48 | 6.25 (inactive) | 0.616 | 0.213
15 | COc1cc(CO)cc(I)c1O[C@H]1C=C(C(=O)NCCO)C[C@@H](N(CCN2CCOCC2)C(=O)C2CCCO2)[C@@H]1O (stereo not given in full) | -0.351 | 0.193 | -0.109 | 0.228 | 1.14 | -0.34 | 0.201 | 0.104 (inactive) | 0.0496 | -0.0383
